Experiment [1] can be described thus: optical density shifts of acrAB sulA E. coli – strain DRC41, OD650, 48 h, E. coli filamentation inducer project, primary screen (AID 1152).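 Further: E. coli MC1000 strain DRC41 lacking acrAB efflux pump and sulA.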 Conditions: higher = more signal, called active from +8 up or from −8 down.
Experiment [2] can be described thus: probe aLefty1 binding on compound microarray – biochemical, small-molecule microarray, 635/667 nm fluorescence, primary screen (AID 1153).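 Further: score merges spot fluorescence with signal-to-noise ratio from the scanned slide images.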 The conditions noted are these: higher = more signal.
Experiment [3] can be described thus: plasmodial surface anion channel blockers, osmotic lysis – cell-based, P. falciparum Indochina, OD700, 1 h, primary screen (AID 1154). Conditions: P. falciparum Indochina infected RBC osmotic lysis, higher = more signal, called active from +8 up or from −8 down.
Experiment [4] in a line: plasmodial surface anion channel blockers, osmotic lysis – cell-based, P. falciparum Indochina, OD700, 2 h, primary screen (AID 1155).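 Further: lysis reports solute entry through the parasite surface anion channel PSAC.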 Conditions: P. falciparum Indochina infected erythrocytes, higher = more signal, called active from +8 up or from −8 down.
Experiment [5] in a line: changes in parasitized red cell lysis, either direction – P. falciparum Indochina, OD700, 3 h, PSAC antagonist project, primary screen (AID 1156). The conditions noted are these: P. falciparum-infected erythrocytes, osmotic lysis, higher = more signal, called active from +8 up or from −8 down.
Experiment [6] in a line: plasmodial surface anion channel blockers, osmotic lysis – cell-based, P. falciparum Indochina, OD700, 18 h, primary screen (AID 1157). Conditions: P. falciparum Indochina infected erythrocytes, osmotic lysis OD700, 18 h; higher = more signal, called active from +8 up or from −8 down.
Experiment [7] is described as follows: S6 kinase pathway phospho-S6 level changes – cell-based, A549, cytoblot, luminescence, serum-stimulated, primary screen (AID 1158).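 Further: serum-stimulated A549 lung adenocarcinoma cells; signal is phosphorylated S6 detected by cytoblot immunostaining with HRP secondary.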 The conditions noted are these: 5 h, higher = more signal.
For experiment [8], the target named is NADPH oxidase 2 (Homo sapiens) (UniProt P04839). Briefly: compounds shifting NOX2 Amplex Red fluorescence – cell-based, HEK293-NOX2, PMA-stimulated, NOX inhibitor project, primary screen (AID 1159). Further: test concentration not given here. The conditions noted are these: 45 min, higher = more signal, called active from +8 up or from −8 down.
Experiment [9] addresses NADPH oxidase 4 (Homo sapiens) (UniProt Q9NPH5). Briefly: compounds shifting NOX4 Amplex Red fluorescence – cell-based, HEK293-NOX4, tetracycline-induced, NOX inhibitor project, primary screen (AID 1160). Conditions: HEK293-NOX4, Amplex Red H2O2 fluorescence, 45 min; higher = more signal, called active from +8 up or from −8 down.
Experiment [10] has as its target NADPH oxidase 5 (Homo sapiens) (UniProt Q96PH1). Briefly: compounds shifting NOX5 Amplex Red fluorescence – cell-based, HEK293-NOX5, NOX inhibitor project, primary screen (AID 1161). Conditions: HEK293-NOX5, ionomycin, 45 min, higher = more signal.
Experiment [11] can be described thus: compound effects on lung adenocarcinoma cell viability – A549, calcein-AM fluorescence, 48 h, basal, profiling panel (AID 1162). Further: test concentration not given here. The conditions noted are these: higher = more signal.
The nature of experiment [12]: compound effects on differentiated 3T3-L1 adipocyte viability – cell-based, 3T3-L1 adipocytes, calcein-AM fluorescence, 48 h, basal, profiling panel (AID 1163). Further: test concentration not given here. Conditions: 3T3-L1 adipocytes viability, higher = more signal.
The nature of experiment [13]: compound effects on hepatocellular carcinoma cell viability – HepG2, calcein-AM fluorescence, 48 h, basal, profiling panel (AID 1164). Further: test concentration not given here. Conditions: higher = more signal.
Experiment [14] in a line: compound effects on multiple myeloma cell viability – MM1S, calcein-AM fluorescence, 48 h, basal, profiling panel (AID 1165). Further: test concentration not given here. The conditions noted are these: higher = more signal.
A short description of experiment [15]: calcein-AM signal in unstimulated myeloma cells – cell-based, calcein-AM fluorescence, 48 h, PK04 Diversity Set, profiling panel (AID 1166).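 Further: cells grown under basal conditions without added stimulus; test concentration not given here.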 The conditions noted are these: RPMI8226 myeloma viability, higher = more signal.
A short description of experiment [16]: JC-1 mitochondrial signal, unstimulated HepG2 cells – cell-based, JC-1 fluorescence, 24 h, 100 nL compound, profiling panel (AID 1167). Further: test concentration not given here. The conditions noted are these: HepG2 mitochondrial potential, higher = more signal.
Experiment [17] in a line: JC-1 mitochondrial signal, unstimulated adipocytes – cell-based, JC-1 fluorescence, 3T3-L1 adipocytes, 24 h, 100 nL compound, profiling panel (AID 1168). Further: test concentration not given here. Conditions: JC-1 mitochondrial fluorescence, higher = more signal, called active from +8 up or from −8 down.
Experiment [18] is described as follows: JC-1 mitochondrial signal, unstimulated myeloma cells – cell-based, JC-1 fluorescence, RPMI8226, 24 h, 100 nL compound, profiling panel (AID 1169). Further: test concentration not given here. Conditions: JC-1 mitochondrial potential fluorescence, higher = more signal.
The nature of experiment [19]: JC-1 mitochondrial signal, unstimulated MM1S myeloma – cell-based, JC-1 fluorescence, 24 h, 100 nL compound, profiling panel (AID 1170). Further: test concentration not given here. The conditions noted are these: MM1S mitochondrial potential, higher = more signal.
The nature of experiment [20]: resazurin metabolic signal in A549 cells – cell-based, resazurin fluorescence, 24 h, PK04 Diversity Set, profiling panel (AID 1171). Further: test concentration not given here. The conditions noted are these: A549 viability, higher = more signal, called active from +8 up or from −8 down.

Active and inactive are the calls of the source.

Chain of NADPH oxidase 5 (Homo sapiens) (Q96PH1 whole entry, looked up): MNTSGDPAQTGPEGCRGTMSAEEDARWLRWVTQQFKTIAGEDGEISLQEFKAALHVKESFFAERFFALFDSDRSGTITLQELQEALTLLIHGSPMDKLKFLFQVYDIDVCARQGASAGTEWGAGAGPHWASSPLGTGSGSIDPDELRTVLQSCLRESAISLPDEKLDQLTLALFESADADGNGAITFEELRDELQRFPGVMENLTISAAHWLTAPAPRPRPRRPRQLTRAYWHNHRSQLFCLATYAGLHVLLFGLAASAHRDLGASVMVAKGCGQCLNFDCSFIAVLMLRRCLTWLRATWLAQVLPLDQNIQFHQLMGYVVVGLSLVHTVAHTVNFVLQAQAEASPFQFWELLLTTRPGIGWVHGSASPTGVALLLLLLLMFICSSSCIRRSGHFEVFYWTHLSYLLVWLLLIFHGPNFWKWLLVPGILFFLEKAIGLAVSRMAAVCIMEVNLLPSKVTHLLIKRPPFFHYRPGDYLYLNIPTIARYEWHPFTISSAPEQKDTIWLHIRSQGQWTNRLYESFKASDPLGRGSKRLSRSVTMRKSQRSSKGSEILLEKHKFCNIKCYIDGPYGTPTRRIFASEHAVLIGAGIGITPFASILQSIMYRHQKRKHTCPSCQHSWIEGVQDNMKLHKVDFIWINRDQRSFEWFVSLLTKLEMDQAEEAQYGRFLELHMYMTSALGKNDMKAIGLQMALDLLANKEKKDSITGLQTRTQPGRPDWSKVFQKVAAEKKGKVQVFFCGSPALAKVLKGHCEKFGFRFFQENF
Chain of NADPH oxidase 2 (Homo sapiens) (P04839 whole entry, looked up): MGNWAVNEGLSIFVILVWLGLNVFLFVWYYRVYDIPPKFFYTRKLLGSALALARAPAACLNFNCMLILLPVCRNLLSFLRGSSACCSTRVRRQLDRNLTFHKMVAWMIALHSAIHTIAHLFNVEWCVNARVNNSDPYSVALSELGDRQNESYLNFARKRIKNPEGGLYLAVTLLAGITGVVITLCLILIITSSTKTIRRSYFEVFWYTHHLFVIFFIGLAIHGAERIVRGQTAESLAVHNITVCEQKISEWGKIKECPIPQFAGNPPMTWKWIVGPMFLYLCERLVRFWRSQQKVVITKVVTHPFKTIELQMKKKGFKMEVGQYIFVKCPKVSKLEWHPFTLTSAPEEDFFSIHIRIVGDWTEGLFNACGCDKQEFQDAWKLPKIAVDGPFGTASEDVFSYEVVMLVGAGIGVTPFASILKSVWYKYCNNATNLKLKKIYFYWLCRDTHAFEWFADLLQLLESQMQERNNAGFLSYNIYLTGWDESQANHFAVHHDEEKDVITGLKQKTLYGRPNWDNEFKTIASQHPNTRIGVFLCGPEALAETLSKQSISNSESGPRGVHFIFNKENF
Chain of NADPH oxidase 4 (Homo sapiens) (Q9NPH5 whole entry, looked up): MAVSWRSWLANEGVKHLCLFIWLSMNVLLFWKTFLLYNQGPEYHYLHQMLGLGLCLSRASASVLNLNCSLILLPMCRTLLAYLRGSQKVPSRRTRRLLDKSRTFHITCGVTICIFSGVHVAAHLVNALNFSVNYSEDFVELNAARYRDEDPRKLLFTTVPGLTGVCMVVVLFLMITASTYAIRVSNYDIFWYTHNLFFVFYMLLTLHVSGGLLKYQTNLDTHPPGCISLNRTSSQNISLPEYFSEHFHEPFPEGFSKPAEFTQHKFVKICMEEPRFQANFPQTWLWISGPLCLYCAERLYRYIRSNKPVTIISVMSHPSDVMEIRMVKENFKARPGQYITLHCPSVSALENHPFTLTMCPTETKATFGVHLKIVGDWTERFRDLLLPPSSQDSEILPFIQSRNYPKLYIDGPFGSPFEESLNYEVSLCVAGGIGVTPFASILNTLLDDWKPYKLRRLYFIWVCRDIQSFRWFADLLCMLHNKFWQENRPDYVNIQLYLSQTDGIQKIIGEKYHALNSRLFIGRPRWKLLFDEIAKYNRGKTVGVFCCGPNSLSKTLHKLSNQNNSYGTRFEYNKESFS

Consider `Cc1cc2c(nc1C)CCCN2CC(O)CN1CCN(C)CC1` (stereo not given), for which the z-score in experiment [1] is -0.243 (inactive); in experiment [3], 0.339 (inactive); in [4], 0.494 (inactive); in experiment [5], 0.0085 (inactive); in experiment [6], -0.0963 (inactive); in experiment [7], -0.542. Besides, the z-score was 0.438 (inactive) in [8]; -1.07 (inactive) in experiment [9]; -1.08 in experiment [10]; 0.306 in [11]; 0.411 in experiment [12]; -1.09 in [13]. In addition, the z-score in experiment [14] is 0.241; in experiment [15], -0.342; in experiment [16], -0.601; in experiment [17] it was -0.625 (inactive); in experiment [18] it was 0.142; in [19], 0.842. For the same molecule, in experiment [20], the z-score was -0.726 (inactive). In experiment [2], this molecule showed a composite z-score of 0.0733.
For `CC(C)CON=C1C[C@@H](O)[C@@H](O)[C@@H]2[C@@H]3C(=O)N([C@@H](C)c4ccccc4)C(=O)[C@@H]3CC[C@H]12`, the z-score in experiment [1] was 0.525 (inactive); in experiment [3] it was 3.27 (inactive); in [4], 0.149 (inactive); in experiment [5], 1.43 (inactive); in experiment [6] it was 0.106 (inactive); in experiment [7], -0.414. For the same molecule, the z-score is -3.44 (inactive) in [8]; 1.18 (inactive) in experiment [9]; 0.197 in experiment [10]; 0.58 in experiment [11]; -0.297 in [12]; -0.0223 in experiment [13]. The z-score was 0.844 in experiment [14]; 0.933 in experiment [15]; 0.658 in [16]; 0.341 (inactive) in [17]; 0.53 in experiment [18]; -1.32 in experiment [19]. Besides, in experiment [20], the z-score was -0.511 (inactive). In experiment [2], the composite z-score is -0.192.
`Cc1cc(C)c(-c2cc([C@H](C)ON=C3[C@H]4CCn5c(=O)n(-c6ccccc6)c(=O)n5[C@H]4[C@H](O)[C@@H]4O[C@H]34)on2)c(C)c1`: the z-score was -0.0555 (inactive) in experiment [1]; 1.43 (inactive) in experiment [3]; 0.322 (inactive) in [4]; 0.347 (inactive) in [5]; 0.391 (inactive) in experiment [6]; -0.914 in experiment [7]. The z-score in [8] is 0.0599 (inactive); in experiment [9], 0.68 (inactive); in [10], -0.114; in [11] it was -0.605; in [12], -0.91; in experiment [13], -0.887. The z-score in experiment [14] is -2.95; in experiment [15] it was -3.87; in [16], 0.668; in [17], -0.803 (inactive); in [18], -1.24; in experiment [19] it was -2.39. Besides, the z-score in [20] was -0.776 (inactive). In addition, the composite z-score in experiment [2] is 0.218.
For the molecule `CCCNC(=O)OC[C@H]1O[C@H](CCON=C2[C@H]3CCn4c(=O)n(-c5ccccc5)c(=O)n4[C@H]3[C@H](O)[C@@H]3O[C@H]23)C=C[C@@H]1Oc1ccc(OC)cc1`, the z-score in experiment [1] was 0.653 (inactive); in experiment [3] it was 1.69 (inactive); in [4] it was -0.0218 (inactive); in experiment [5] it was 0.378 (inactive); in experiment [6], 0.268 (inactive); in [7], -0.254. Besides, the z-score in [8] was -1.58 (inactive); in [9] it was -0.373 (inactive); in experiment [10], -0.987; in [11] it was -0.343; in [12], -0.414; in [13], -0.555. The z-score in experiment [14] was -1.83; in [15] it was -1.44; in experiment [16], -0.25; in experiment [17], -0.567 (inactive); in experiment [18], -0.7; in experiment [19], -0.75. The z-score in experiment [20] was -1.2 (inactive). The same molecule displayed a composite z-score in [2] of 0.198.
On to `CN(C)C(=O)[C@@]1(Cc2ccccc2)N=C(c2ccc(OCCCO)cc2)O[C@H]1c1ccccc1CN=[N+]=[N-]`, for which the z-score in [1] is 0.374 (inactive); in [3] it was 14.9 (active); in [4], 1.15 (inactive); in [5], 0.882 (inactive); in experiment [6], 0.0009 (inactive); in experiment [7], -0.474. In addition, the z-score in experiment [8] was -1.75 (inactive); in experiment [9], 1.17 (inactive); in [10], 0.163; in experiment [11], -0.309; in [12], -0.562; in [13], -0.903. The z-score is -0.74 in [14]; -2.6 in experiment [15]; -0.12 in experiment [16]; -0.775 (inactive) in experiment [17]; -0.913 in [18]; -0.589 in experiment [19]. Moreover, in experiment [20], the z-score is -0.348 (inactive). In experiment [2], this molecule gave a composite z-score of 0.981.
